Reference: PubChem BioAssay AID588742 (Southern Research Specialized Biocontainment Screening …, 2011)
Hit rate of the full screen: of about 1,800 compounds, about 410 (23%) were called active. Not all results are given here. Potency and affinity values are given separately. Unmarked numbers belong to inactive results. How the calls were made is not given here.

Experiment: viability of Vero cells under compound – cytotoxicity control for flavivirus capping enzyme inhibitors (AID 588742)
Settings: cytotoxicity counter-screen; series mostly up to 40 µM; viability: at the top concentration

SMILES	viability
O=C(CC(Nc1ccc(Cl)cc1Cl)C(=O)O)c1ccccc1 (stereo not given)	101%
Cc1c(Cl)cccc1NC(CC(=O)c1ccccc1)C(=O)O (stereo not given)	104%
O=C(NNc1ccc(O)cc1)c1ccc(Br)cc1	99.3%
Cc1cccc(NC(=O)CSc2nnc(-c3ccco3)c(-c3ccco3)n2)c1C	91.5%
Cc1ccc(O)c(NC2=C(Cl)C(=O)N(Cc3ccccc3)C2=O)c1	91.5%
O=C1/C(=C2\C(=O)N(Cc3ccc(F)cc3)c3ccccc32)SC(=S)N1CCS(=O)(=O)O	98.8%
Cc1ccc(S(=O)(=O)N2[C@@H](c3cccc(Cl)c3)C(C(=O)O)=CC[C@H]2c2ccc(C(C)C)cc2)cc1	104%
O=C(CSc1nc(O)c(Cc2ccccc2)c(=O)[nH]1)Nc1nnc(SCc2ccccc2)s1	93.8%
Oc1cc(CNC2CCCCC2)c(O)cc1CNC1CCCCC1	93.5%
CC(C)C[C@H](N)c1nnc(SCC(=O)Nc2ccc(Br)cc2)o1	105%
Cc1ccc(S(=O)(=O)Cc2ccc(C(=O)N3CCC(C(N)=O)CC3)o2)cc1	106%
CC(C)c1cc2c(c(O)c1O)[C@@]13CCCC(C)(C)C1CC2OC3=O (stereo not given in full)	87.4%
Cc1ccc(-c2csc(NS(=O)(=O)c3cccc(F)c3)n2)o1	110%
CCc1c(C)sc(NC(=O)OC)c1C(=O)N1CCCCC1	101%
O=C(O)c1ccccc1C(=O)c1ccc(Sc2ccc(Cl)cc2)c([N+](=O)[O-])c1	101%
Cc1sc(NC(=O)c2ccco2)c(C(c2ccncc2)N2CCOCC2)c1C (stereo not given)	99.2%
CC1(C)CC(=O)C(C(c2ccco2)C2C(=O)CC(C)(C)CC2=O)C(=O)C1	115%
Cc1noc(NS(=O)(=O)c2ccc(NC(=O)c3ccccc3NS(=O)(=O)c3ccc(F)cc3)cc2)c1C	93.3%
C/C(=N/Nc1ccc(C(=O)O)cc1)c1ccc(O)c(O)c1O	100%
CCS(=O)(=O)c1nc(S(=O)(=O)c2ccc(C)cc2)c(N2CCOCC2)s1	108%
O=C(O)c1ccc(/C=N/Nc2ccc(S(=O)(=O)N3CCCC3)cc2[N+](=O)[O-])cc1	91.7%
O=C1ON=C(c2ccccc2)/C1=C/c1ccc(-c2ccccc2[N+](=O)[O-])o1	96.9% [at 20 µM]

SMILES	viability
O=[N+]([O-])c1cc2c(cc1C=Nc1ccccc1)OCO2	102%
Cc1ccc2nsnc2c1S(=O)(=O)N(CCO)Cc1cc2cc3c(cc2[nH]c1=O)OCCO3	102%
COc1cccc(/C=C2/C(=O)NN(c3ccc(F)cc3)C2=O)c1	90.1%
CCC(C)NC(=O)Cc1ccc(-c2ccccc2)cc1 (stereo not given)	91.8%
CC1=NN(c2nc(-c3ccc(Cl)cc3)cs2)C(=O)C1	87.3%
CCCC(=Nc1ccc(N)cc1)C1=C(O)C(C(=O)OC)C(C)(C)CC1=O (stereo not given)	101%
O=C1C(O)=C(O)C(=O)c2ccccc21	90.9%
COC(=O)c1ccc(-c2ccc(C(c3c(C)[nH][nH]c3=O)c3c(C)[nH][nH]c3=O)o2)cc1	94.6%
O=C(Nc1cccc(Oc2ccc(C(=O)O)c(C(=O)O)c2)c1)c1ccc(-c2ccccc2)cc1	106%
CC1CCC(C(C)C)C2=C1C(C#N)(C#N)C(C#N)(C#N)C(c1ccccc1)N2 (stereo not given)	87.7%
Cc1ccc(-c2nn(-c3ccccc3)cc2/C=C2\SC(=S)N(CC(=O)O)C2=O)cc1	82.5%
CC1(C)CC(=O)C(=Cc2cn(CCC#N)nc2-c2ccc(Cl)cc2)C(=O)C1	99.2%
O=C(Nc1ccc(Cl)cc1)C1c2cccc[n+]2CC(=O)N1Cc1ccc2c(c1)OCO2 (stereo not given)	96.9%
CCOc1cc(Br)cc(C(c2c(C(=O)O)[nH]c3ccccc23)c2c(C(=O)O)[nH]c3ccccc23)c1O	98.4%
Cc1nn(-c2ccccc2)c2c1C(c1cccs1)C(C#N)=C(N)O2 (stereo not given)	93.6%
Cc1ccc(CCNC(=O)C2CCN(S(=O)(=O)N3CCCCC3)CC2)cc1	98.7%
O=[N+]([O-])c1ccccc1-c1ccc(C(=S)N2CCCC2)o1	85.2%
O=[N+]([O-])c1ccccc1-c1ccc(C(=S)N2CCCCC2)o1	86.6%
O=C1NN(c2ccccc2)C(=O)/C1=C/c1ccc(-c2ccc(Cl)c(C(=O)O)c2)o1	101%
O=C(O)c1ccc(Cn2cc(/C=C\[N+](=O)[O-])c3ccccc32)o1	87.8%
COc1cc(-c2cccs2)cc(=O)c2c(C)oc(C)c12	111%
CCOc1ccc(/C=C2\SC(=S)N(CCC(=O)Nc3ccccc3C(=O)O)C2=O)cc1	103%

SMILES	viability
Cc1oc(=O)c(NC(=O)c2ccccc2)cc1C(=O)c1ccccc1	89.3%
Cc1ccc(C(=O)c2coc3c2C(=O)C(=O)c2ccccc2-3)cc1	87.2%
COc1ccc(C(=O)Nc2cc(C(=O)c3ccccc3)c(C)oc2=O)cc1	90.6%
O=C(COc1cccc2ccccc12)Nc1cc(Cl)ccc1C(=O)O	92.5%
O=C1Nc2ccc(F)cc2C12Nc1ccccc1-c1nnc(SCc3ccccc3F)nc1O2 (stereo not given)	95.3%
CC1=NOC(=O)/C1=C\c1ccc(-c2ccc(Br)cc2C(=O)O)o1	96.7%
CCOC(=O)c1c(-c2ccc(C)c(C)c2)csc1NC(=O)C1CC=CCC1C(=O)O (stereo not given)	99.5%
COC(=O)COc1ccc(C2Nc3c(Cl)ccc(C(=O)O)c3C3C=CCC32)cc1 (stereo not given)	95.6%
N#C/C(=C(/O)CSc1ccccc1C(=O)O)c1nc2ccccc2s1	96%
COc1ccc(CC(=O)NCc2ccc3c(c2)cc(C)n3C)cc1	106%
CC1=NN(c2nc(-c3ccc(F)cc3)cs2)C(=O)C1	96.5%
CCC(C(=O)O)N1C(=O)/C(=C/C(C)=C/c2ccccc2)SC1=S (stereo not given)	98.2%
CC(=O)Nc1ccc2nc(N)sc2c1	96.5%
COc1ccc(NCC(=O)N/N=C2\CCc3ccccc32)cc1	102%
CCOC(=O)c1c(N)sc(=S)c2c1CCC2	94.8%
CCOC(=O)c1c(N)sc2c1CCS(=O)(=O)C2	99.7%
CCCCC1=CC2=C(c3ccco3)C(=O)C(C)(OC(=O)c3ccc(OC)cc3)C(=O)C2=CN1C1CC1 (stereo not given)	90.4%
CC1=NOC(=O)/C1=C/c1ccc2c(c1)OCO2	99.9%
CC(=O)c1ccc(NC(=O)CSc2nnc(-c3ccco3)c(-c3ccco3)n2)cc1	88.2%
Nc1c(C(=O)O)sc2nc(-c3ccccc3)cc(-c3ccc(Cl)cc3)c12	108%
CCOC(=O)C1=C(O)/C(=C\c2ccc(CNC(=O)C(=O)Nc3ccccc3)o2)N=C1C	105%
